Bioassay records (PubChem BioAssay)
Shown are actives, neighbours in structure and some others; about 3.4% of the full set was active somewhere.
PKM2 act – increases activity of human pyruvate kinase M2; purified PKM2, Kinase-Glo ATP luminescence, activation; response scale: 0% is enzyme alone, no compound; Potency, µM (highest dose often 57.5 µM), most hits filed as activators; 0.34% of 260,000 active; also: nearly all actives have a fitted effect of over 55% in size
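ATP formation by purified human PK-M2, quantified via coupled luciferase luminescence after 1 h at room temperature with 0.1 mM ADP and 0.5 mM PEP final.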
VDR inh – vitamin D3 receptor (human) inhibition. P11473. VDR-SRC2-3 peptide fluorescence polarization, 2 h. Potency, µM, hits mostly inhibitors. 0.93% of 400,000 active. AID 504847
Target sequence (P11473 whole entry, looked up): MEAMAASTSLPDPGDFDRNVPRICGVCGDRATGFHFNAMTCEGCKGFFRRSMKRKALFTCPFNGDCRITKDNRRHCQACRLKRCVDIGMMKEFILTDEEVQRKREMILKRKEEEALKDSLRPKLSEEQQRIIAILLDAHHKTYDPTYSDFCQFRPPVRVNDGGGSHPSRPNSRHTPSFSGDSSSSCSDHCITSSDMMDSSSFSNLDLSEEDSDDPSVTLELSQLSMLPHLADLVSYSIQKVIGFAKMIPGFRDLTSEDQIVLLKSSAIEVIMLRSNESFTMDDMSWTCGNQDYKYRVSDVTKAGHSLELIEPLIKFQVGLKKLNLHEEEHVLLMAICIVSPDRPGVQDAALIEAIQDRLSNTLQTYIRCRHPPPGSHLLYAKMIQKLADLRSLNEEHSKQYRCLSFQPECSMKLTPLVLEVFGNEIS
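The screen uses fluorescence polarization to detect compounds that interfere with recruitment of the SRC2-3 coactivator peptide to VDR; plates are read after 2 h at room temperature.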
GCN5L2 inh – inhibitors of human GCN5L2 histone acetyltransferase; Q92830; GCN5L2 HAT assay, ThioGlo1 CoA-SH fluorescence; Potency, µM (highest dose often 58.9 µM), usual class: inhibitors; 0.21% of 390,000 active; AID 504327
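Titration-based screen in which CoA formation is detected via maleimide probe ThioGlo1 (50uM) turning fluorescent on thiol reaction; substrates H3(1-25) 75uM and acetyl-CoA 70uM, GCN5L2 20nM, 20 min incubation at room temperature.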
PLK1 PBD inh – PLK1 (human) polo-box domain binding inhibition; Potency, µM, actives largely listed as inhibitors; P53350; 2.8% of 360,000 active; Plk1 PBD binding of FITC phosphopeptide, fluorescence polarization; AID 720504; also: series mostly up to about 57 µM; nearly all actives have a fitted effect of over 65% in size
Mito fusion act – mitochondrial division inhibition or fusion activation; AID 485298; S. cerevisiae fusion-defective mutant growth rescue, CellTiterGlo 48 h; 0.23% of 320,000 active; Potency, µM (top dose mostly 46.1 µM), actives largely listed as activators; also: nearly all actives have a fitted effect of over 45% in size
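Compounds are tested for their ability to restore growth of mitochondrial fusion-defective yeast strains at non-permissive 37C in YPEG medium over 48 hours. Viability is quantified by luciferase luminescence.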
GLS inh – blocks human kidney-isoform glutaminase activity | O94925 | GLS enzymatic activity, qHTS titration | Potency, µM (series often up to 45.5 µM), usual class: inhibitors | 0.21% of 410,000 active
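Enzyme dispensed in phosphate buffer (45 mM, pH 8.2, 0.02% Tween-20), compounds pinned in, then 1 mM L-glutamine solution and the glutamate oxidase–HRP–Amplex Red mix added; fluorescence read immediately and again after 30 min at room temperature.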
Hits are given with their value; 0 = inactive; ? = inconclusive; - = no result given; ! = a repeat was not active; [ ] = remark or other dose. Calls follow the shape of the dose curve; as a rule, active = well fitted curve in the direction sought with a large enough effect; inconclusive = small, poorly fitted or top-dose-only effect, or another doubt; inactive = no such curve, though single readings can be large; an effect the other way counts as inactive or inconclusive.

SMILES	PKM2 act	VDR inh	GCN5L2 inh	PLK1 PBD inh	Mito fusion act	GLS inh
CCC1/C=C/C=CCC(C)C(O)[C@@](C)(O)C(=O)C(C)C(O)C(C)C(=O)C(C)C(O)C(C)C=CC(=O)O[C@H]2C(C)C(CC1)O[C@]1(CCC(C)C(CC(C)O)O1)C2C (some centres undefined)	-	0	0	-	-	-
[Cl-].[Cl-].[Hg+2]	-	2.5µM	0.14µM	-	-	0
C=C(C)[C@H]1CN[C@H](C(=O)O)[C@@H]1CC(=O)O	-	0	0[0.501 µM]	-	-	-
Cc1ccc(-n2sc3ccccc3c2=O)cc1	0	3.2µM	7.1µM	0.95µM	0	?
[Cl][Pt+2][Cl].[NH-]C1CCCCC1[NH-] (centres undefined)	-	50µM	0	0	0	0
C=C(C)[C@H]1CN[C@H](C(=O)O)[C@H]1CC(=O)O	-	0	32µM!	0	0	0
CCOC(=O)c1c(/N=C/c2c(O)n(-c3ccccc3F)c(=S)[nH]c2=O)sc2c1CCCC2	0	?	0	24µM	0	0
O=C1NC(=O)N(c2ccccc2F)C(=O)/C1=C/c1ccc(Oc2ccc([N+](=O)[O-])cn2)cc1	0	79µM	0	6µM	0	?
COC(=O)C(O)(c1ccc(N(C)C(=O)c2cccs2)cc1)C(F)(F)F (centres undefined)	0	50µM	0	24µM	0	?
O=C1CN(C(=O)COC(=O)Cc2ccccc2)c2ccccc2N1	?	0	0	30µM	0	0
COc1cc(CC(C)N)c(OC)cc1Br (centres undefined)	-	-	-	-	-	0
CC(C)CCNC(=O)CNC(=O)[C@@H](C)NC(=O)[C@@H](N)Cc1ccc(O)cc1	-	0	0	-	-	-
CCCCCn1c(NC(=O)c2ccco2)c(C(=O)OCC)c2nc3ccccc3nc21	0	5µM	0	?	0	0
Oc1ccc(Cl)cc1Sc1cc(Cl)ccc1O	-	0	-	?	-	0
CN1C(=O)/C(=C/C=C/c2ccco2)C(=O)NC1=S	0	?	?	?	0	-
CCOC(=O)N1CCN(/[N+]([O-])=N/Oc2ccc([N+](=O)[O-])cc2[N+](=O)[O-])CC1C (centres undefined)	-	56µM	-	-	-	-
COCCCNC(=O)c1c(NC(=O)c2ccco2)n(Cc2ccccc2)c2nc3ccccc3nc12	0	45µM	0	?	0	0
COCCNC(=O)c1c(NC(=O)c2ccc(Br)o2)n(Cc2ccccc2)c2nc3ccccc3nc12	0	?	?	0	7.1µM	0
O=C(O)C1C2c3ccccc3C(=O)C1(C(=O)O)c1ccccc12 (centres undefined)	-	0	-	0	-	0
COc1ccc(OC)c(N2C(=O)/C(=C/c3ccco3)C(=O)NC2=S)c1	-	?	13µM	2.4µM	0	0
CCOc1ccc(NS(=O)(=O)c2ccc(Cl)c(N=Nc3c(O)[nH]c(=S)[nH]c3=O)c2)cc1Br	-	-	-	?	-	0
COCCNC(=O)c1c(N)n(CCC(C)C)c2nc3ccccc3nc12	0	?	0	0	0	0
CCOc1ccc2cc(C#N)c(=O)oc2c1	-	0	0	-	-	-
Clc1ccccc1C(c1ccccc1)(c1ccccc1)n1cccn1	-	0	0	-	-	-
[Cl][In]([Cl])[Cl]	-	0	0	-	-	0
SMILES	PKM2 act	VDR inh	GCN5L2 inh	PLK1 PBD inh	Mito fusion act	GLS inh
COc1ccc(N2C(=O)/C(=C/c3cc(C)n(-c4ccc(C)cn4)c3C)C(=O)NC2=S)c(OC)c1	0	0	0	30µM	0	?
O=c1c2ccccc2sn1-c1ccc(Cl)cc1	-	-	-	3µM	-	?
COc1cc(/C=C2\C(=O)NC(=O)N(c3ccccc3)C2=O)cc(OC)c1O	0	0	0	?	0	0
COC12c3ccccc3-c3ccccc3C1C(C(=O)O)C2C(=O)O (centres undefined)	-	-	-	0	-	18µM
CN1[C@H](CC(=O)c2ccccc2)CCC[C@H]1C[C@H](O)c1ccccc1	-	0	0	-	-	-
ClC1=C(Cl)[C@]2(Cl)[C@@H]3[C@@H]4C[C@@H]([C@H]5O[C@@H]45)[C@@H]3[C@@]1(Cl)C2(Cl)Cl	-	-	-	-	-	0
CC[C@]1(O)CC[C@H]2[C@@H]3CCC4=CCCC[C@@H]4[C@H]3CC[C@@]21C	-	0	0	-	-	0
